An excerpt weighted towards active compounds, which were near 3% of everything screened.
Tau fibril ThT: tau fibrillization inhibition (ThT binding) | AID 1460 | recombinant tau K18 P301L, heparin-induced fibrillization, ThT fluorescence | P10636 | Potency, µM (highest dose often 57.4 µM), most hits filed as inhibitors | hit rate 2.1% among 270,000; also: nearly all actives have a fitted effect of over 55% in size
Target sequence (P10636 561-689 P618L limits assumed): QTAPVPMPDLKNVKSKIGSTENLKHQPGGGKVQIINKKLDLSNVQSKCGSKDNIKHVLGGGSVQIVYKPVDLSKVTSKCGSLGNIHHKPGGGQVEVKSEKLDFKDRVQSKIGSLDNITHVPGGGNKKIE
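In this qHTS, human K18 P301L tau is incubated with compound and heparin for 6 hr at 37 C, and Thioflavin T fluorescence then reports fibril load.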
TRb SRC2 PPI: TRbeta-SRC2 interaction inhibition; TRbeta-SRC2 peptide binding, fluorescence polarization; receptor liganded with 1 µM T3; hit rate 0.065% among 280,000; Potency, µM (titrated, usually from 106 µM), actives largely listed as inhibitors; P10828; also: nearly all actives have a fitted effect of over 50% in size
Target sequence (P10828 whole entry, looked up): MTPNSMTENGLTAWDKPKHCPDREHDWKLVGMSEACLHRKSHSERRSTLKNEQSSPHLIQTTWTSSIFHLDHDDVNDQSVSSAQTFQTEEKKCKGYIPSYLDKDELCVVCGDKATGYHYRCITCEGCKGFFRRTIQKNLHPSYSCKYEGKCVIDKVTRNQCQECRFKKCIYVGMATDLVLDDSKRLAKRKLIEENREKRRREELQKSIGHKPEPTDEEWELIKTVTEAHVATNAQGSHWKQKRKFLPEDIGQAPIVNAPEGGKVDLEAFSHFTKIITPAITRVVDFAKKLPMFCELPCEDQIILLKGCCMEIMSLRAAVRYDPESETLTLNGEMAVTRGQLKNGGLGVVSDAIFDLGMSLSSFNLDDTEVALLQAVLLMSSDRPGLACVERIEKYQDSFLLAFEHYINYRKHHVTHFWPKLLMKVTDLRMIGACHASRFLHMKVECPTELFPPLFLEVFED
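Quantitative HTS by FP: 0.6 uM TRb LBD, 20 nM labeled SRC2 20-mer, 1 uM T3, 5% DMSO; 5 hr ambient incubation; % activity per concentration and potencies from concentration series.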
Tau fluor counter: counter-screen for tau fibril formation inhibitors; Potency, µM (titrated, usually from 57.7 µM); hit rate 0.93% among 280,000; AID 1463; tau K18 P301L Alexa594 fluorescence, heparin fibrillization; also: nearly all actives have a fitted effect of over 55% in size
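Human tau K18 P301L (15 uM unlabeled, 0.24 uM Alexa 594-labeled) in 100 mM sodium acetate pH 7 with 20 uM heparin, 6 hr at 37 C. ThT 30 uM added, 1 hr ambient; Alexa 594 FP and total fluorescence read at 555/632 nm.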
TR SRC2 fluor cs: counter-screen for TRb-SRC2 inhibitors: fluorescence interference. Potency, µM (doses to about 106 µM). AID 1479. TRb/SRC2 Texas Red total fluorescence interference. hit rate 0.29% among 280,000; active = well fitted curve in either direction with a large enough effect; inconclusive = small, poorly fitted or top-dose-only effect
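Human TRb ligand-binding domain at 0.6 uM with 20 nM Texas Red SRC2 peptide in Tris buffer containing 1 uM T3 and 5% DMSO, incubated with compound 5 h at ambient temperature. Total fluorescence (555/632 nm) calculated as parallel + 2 × perpendicular.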
Tau FP inhib: tau fibrillization inhibition (FP) | P10636 | K18 P301L tau heparin fibrillization, Alexa594 FP, 6 h | Potency, µM (highest dose often 57.7 µM), actives largely listed as inhibitors | hit rate 0.39% among 280,000; also: nearly all actives have a fitted effect of over 55% in size
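Human K18 P301L fragment (15 uM unlabeled plus 0.24 uM Alexa 594-labeled) in 100 mM sodium acetate pH 7 with compound, aggregation induced by 20 uM heparin for 6 hr at 37 C. ThT (30 uM) added for 1 hr, then Alexa 594 FP read.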
A number is an active result; . = inactive; ? = inconclusive; / = no result shown; ! = not confirmed by another sample; [ ] = remark or other dose. Unless noted, calls follow the shape of the dose curve; as a rule, active = well fitted curve in the direction sought with a large enough effect; inconclusive = small, poorly fitted or top-dose-only effect, or another doubt; inactive = no such curve, though single readings can be large; an effect the other way counts as inactive or inconclusive.

SMILES	Tau fibril ThT	TRb SRC2 PPI	Tau fluor counter	TR SRC2 fluor cs	Tau FP inhib
Cc1ccc2nc(-c3ccc(Cl)s3)c(Nc3ccc4c(c3)OCCO4)n2c1	.	.	?	.	.
CCc1ccc(S(=O)(=O)/N=C2\C=CC(=O)c3ccccc32)cc1	18µM	.	?	.	?
O=C(O)c1ccc2nc(-c3ccco3)c(-c3ccco3)nc2c1	7.94µM	.	?	?	10µM
Cc1ccc2c(c1)c(CC(NC(=O)c1ccccc1Oc1ccccc1)C(=O)O)cn2C(=O)OCc1ccccc1 (stereo unspecified)	/	.	/	.	/
CC(=O)Nc1nc(S(=O)(=O)c2ccc(C)cc2)c(Cl)s1	.	.	.	.	.
CCOc1ccc(CNc2ccc(N3CCCC3)cc2)cc1	7.1µM	.	?	.	?
CC(C)CCNC(=O)CCn1c(=O)c2cccn2c2cccnc21	.	.	.	.	.
COc1ccccc1CCNC(=O)Cc1c(C)c2c(cc(C)c3c(C)coc32)oc1=O	.	.	.	.	.
O=C(NN1C(=O)/C(=C/C=C/c2ccccc2)SC1=S)c1ccncc1	11µM	.	?	.	.
CCN(CC)c1nc(N)c2c(N)n(-c3ccccc3C)c(=S)c(C#N)c2c1C#N	.	.	.	.	.
Cc1ccc(S(=O)(=O)N2CCc3cc(C(=O)Nc4c(F)cccc4F)ccc32)cc1	.	.	.	.	.
O=C1Nc2ccccc2/C1=N\N=C\c1ccc(O)c(O)c1	4.47µM	.	?	.	.
COC(=O)CN1C(=O)CSc2ccc(S(=O)(=O)N3CCOCC3)cc21	.	.	.	.	.
COC(=O)c1[nH]c2cc(C)ccc2c1NC(=O)CN1CCCc2ccccc21	?	.	?	.	?
CCC(C)NC(=O)C1CCN(S(=O)(=O)c2ccc3c(ccn3CC)c2)CC1 (stereo unspecified)	.	.	.	.	.
CCOC(=O)c1cccc(Nc2c3c(nc4ccccc24)CCC3)c1	.	.	?	.	.
C=CCn1c(O)c(N=NC(=O)CNC(=O)/C=C/c2ccc(OC)cc2)c2ccccc21	13µM	.	.	.	.
CCN1CCN(c2ccc(NC(=O)c3cccc(OCc4ccccc4)c3)cc2)CC1	.	.	.	.	.
CCCCCC(=O)Nc1nc(C)c(-c2csc(Nc3cc(OC)ccc3OC)n2)s1	16µM	.	11µM[quencher]	.	.
COc1ccc(-c2cc(-c3cc(OC)ccc3O)[nH]n2)cc1	?	.	16µM[quencher]	.	.
Oc1ccc2oc3c(c2c1C=NCc1ccncc1)CCCC3	16µM	.	?	.	?
Cc1c2c(c(O)c3c(O)cccc13)C(=O)O[C@H]2C1C(N(C)C)C(O)=C(C(N)=O)C(=O)[C@H]1O (stereo partly specified)	/	?	/	22µM[quencher]	/
CN1CCS/C1=C/C=C1\SC(=S)N(CC(=O)O)C1=O	16µM	.	.	.	.
CC(Sc1ccc(Cl)cc1)C(=O)Nc1ccccc1-c1ccccc1 (stereo unspecified)	.	.	.	25µM[quencher]	.
COC(=O)c1cn(CC(=O)N2C(C)CCCC2C)c2ccccc12 (stereo unspecified)	.	.	.	.	.
SMILES	Tau fibril ThT	TRb SRC2 PPI	Tau fluor counter	TR SRC2 fluor cs	Tau FP inhib
Cc1nc(N2CCCC2)ncc1C(=O)Nc1ccc(F)cc1F	.	.	.	.	.
O=C(Nc1cccc(C(F)(F)F)c1)c1ccc2nc(-c3ccco3)c(-c3ccco3)nc2c1	14.1µM	?	15.8µM[quencher]	8.91µM[quencher]	?
CN1c2ccccc2C(C)(C)[C@]12C=Cc1cc(O)ccc1O2	22µM	.	?	.	.
CCOC(=O)c1sc2ccccc2c1S(=O)(=O)NCc1ccc(F)cc1	?	.	.	.	.
Cc1cccc(NC(=O)C(=O)NCC(c2cccnc2)N2CCc3ccccc3C2)c1C (stereo unspecified)	?	.	.	.	.
COc1ccccc1-c1cc(C(=O)Nc2ccc(F)cc2F)no1	.	.	.	.	.
Cc1cccc(NC(=O)COc2ccc(/C=C\c3[nH]c(=O)[nH]c(=O)c3[N+](=O)[O-])cc2)c1	10µM	.	.	.	.
O=C1[C@@H]2[C@H]3[C@H](O)[C@H](O)C/C(=N/OC[C@@H](O)COCc4ccco4)[C@H]3CC[C@H]2C(=O)N1c1ccc(F)cc1F	.[11.5 µM]	.[11.2 µM]	.[11.6 µM]	.[11.2 µM]	.[11.6 µM]
COc1ccc(Cl)cc1NC(=S)NCCc1c[nH]c2ccccc12	?	.	22µM[quencher]	.	.
Cc1cccc(CN2CCN(CC(=O)NCCc3ccc(Cl)cc3)C2=O)c1	.	.	.	.	.
CCS(=O)(=O)N1N=C(c2ccc(C)cc2)CC1c1cc2ccc(OC)cc2nc1Cl (stereo unspecified)	.	.	?	.	40µM
CCOc1ccc(CNc2cccc(SC)c2)cc1	16µM	.	.	.	.
COc1ccc(-c2[nH]c(-c3ccc(Cl)cc3)nc2SCC(=O)NCC2CCCO2)cc1 (stereo unspecified)	?	.	13µM[quencher]	.	.
S=C([S-])NCCNC(=S)[S-].[Mn+2]	/	.	/	.	/
Cc1ccccc1NC(=S)NCCc1c[nH]c2ccccc12	.	.	.	.	.
Cc1ccc(C(=O)CNc2cccc([N+](=O)[O-])c2)cc1	?	.	.	.	.
O=C(O)c1cc(=O)c2cccc(O)c2[nH]1	.	.	.	.	.
CC(Oc1ccc(Cl)cc1Cl)c1nc(-c2ccc(NC(=O)c3cccnc3)cc2)no1 (stereo unspecified)	.	.	?	.	16µM
CCN1CCN(c2oc(-c3ccc(COc4ccccc4C)o3)nc2C#N)CC1	.	.	.	28µM[quencher]	.
COc1ccc(OCC(=O)N/N=C/c2ccc(N(C)C)cc2)cc1	2.51µM	.	?	.	?
Cc1cccc2c1-c1sc(C(=O)N3CCN(c4ccccc4)CC3)cc1CO2	?	.	.	.	.
COc1ccc(CNC(=O)CCCN2C(=O)CCn3nc(-c4cn(C)c5ccccc45)cc32)cc1	.	.	.	?	.
N[C@H](Cc1ccc(O)c(O)c1)C(=O)O	16µM	.	.	28µM![quencher]	?
COc1ccc(NC(=O)Nc2ccc(N(C)C)cc2)cc1	12.6µM	.	?	.	.
CCN(CC)c1ccc(NC(=O)CN2CCN(S(=O)(=O)c3ccc(C(C)C)cc3)CC2)cc1	?	.	.	.	.
SMILES	Tau fibril ThT	TRb SRC2 PPI	Tau fluor counter	TR SRC2 fluor cs	Tau FP inhib
O=C(Nc1ccc(Br)c2ccccc12)c1ccc2ccccc2c1O	17.8µM	.	17.8µM[quencher]	.	?
O=C(Cn1c(=O)n(-c2ccc(Cl)cc2)c(=O)c2oc3ccccc3c21)Nc1ccccc1	.	.	.	.	.
COc1ccc(-n2c(=O)c3c4c(sc3n(Cc3c(F)cccc3Cl)c2=O)CN(C(C)=O)CC4)cc1OC	.	.	.	.	.
CCOc1ccc(C2C(C(=O)OC)=C(C)NC3=C2C(=O)c2ccccc23)cc1OC (stereo unspecified)	?	.	15.8µM[quencher]	.	.
Cc1cc(C)nc(NS(=O)(=O)c2ccc(Br)s2)c1	.	.	.	.	.
COC(=O)c1ccc(/C=C(\C#N)c2nc3ccccc3s2)cc1	7.9µM	.	?	.	.
O=C1/C(=C/c2cccnc2)CCc2c1[nH]c1ccccc21	7.1µM	.	.	.	.
